Here are results for 14 compounds from PubChem BioAssay (NCI).

The structures appear in SMILES notation. About 83,000 compounds went through this panel and 20% of them were active in at least one assay; those are over-represented in the sample as a whole.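 Testing used 96-well plates and a 48-hour single-concentration exposure. Example: -40 means 40% of the starting cells died.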 A number with no mark means an inactive call. Calls of active or inactive are those of the source. Rule for the calls: active = growth percent below 10; inactive = the rest.

Among the test systems are DU-145 prostate; K-562 leukemia; MALME-3M melanoma; MDA-MB-231 breast; RXF 393 renal; SF-268 CNS; SF-295 CNS; SF-539 CNS; UACC-257 melanoma; M14 melanoma.
What all share (assay): NCI-60 one-dose screen, 48 h (100 = growth as untreated, 0 = no growth, -100 = all killed)
Conditions in all cases: 10 µM unless noted

`CCN(CC)CC(O)CNc1c2ccc([N+](=O)[O-])cc2nc2cc(OC)c(OC)cc12` (stereo not given): the growth was -29.9% (active) with DU-145 prostate; 3.2% (active) with K-562 leukemia; -82% (active) in the experiment with MALME-3M melanoma; -71.9% (active) with MDA-MB-231 breast; -43.4% (active) in the experiment with RXF 393 renal; -35.2% (active) in the experiment with SF-268 CNS. The growth was -8.54% (active) in the experiment with SF-295 CNS, -35.7% (active) in the experiment on SF-539 CNS, -33.5% (active) in the experiment with UACC-257 melanoma and -56.7% (active) with M14 melanoma.
For the compound `CCCCCCCCCC(=O)Oc1ccc(/C(=C(/C)Cc2cccc(OC)c2)c2ccc(OCCN(C)C)cc2)cc1`, the growth with DU-145 prostate is 108%; in the experiment on K-562 leukemia it was 100%; in the experiment with MALME-3M melanoma, 115%; in the experiment with MDA-MB-231 breast, 105%; in the experiment on RXF 393 renal, 115%; in the experiment on SF-268 CNS, 100%. In addition, the growth in the experiment with SF-295 CNS was 107%; with SF-539 CNS, 103%; with UACC-257 melanoma, 110%; in the experiment with M14 melanoma, 105%.
For the compound `CC(C)[C@@H]1CC[C@]2(C(=O)NCCCCN=C(N)N)CC[C@]3(C)[C@H](CC[C@@H]4[C@@]5(C)CCC(=O)C(C)(C)[C@@H]5CC[C@]43C)[C@@H]12`, the growth in the experiment on DU-145 prostate is 81.3%; in the experiment with K-562 leukemia, 24.6%; in the experiment with MALME-3M melanoma it was 19%; with MDA-MB-231 breast it was 74.3%; with RXF 393 renal, 93.8%; in the experiment on SF-268 CNS, 54.8%. Also, the growth with SF-295 CNS was 102%; in the experiment with SF-539 CNS, 69.5%; in the experiment with UACC-257 melanoma, 71.1%; with M14 melanoma, 71.2%.
`c1ccc2c(Nc3cccc4ccccc34)cccc2c1`: the growth with DU-145 prostate was 86.4%; in the experiment on K-562 leukemia it was 11.2%; in the experiment with MALME-3M melanoma, 50%; in the experiment on MDA-MB-231 breast, 46%; with RXF 393 renal, 83.8%; with SF-268 CNS, 72.7%. Besides, the growth was 69.1% in the experiment on SF-295 CNS, 56.9% in the experiment on SF-539 CNS, 80.3% in the experiment on UACC-257 melanoma and 30.3% in the experiment with M14 melanoma.
For `COc1cccc(-c2cn3c(ccc4ccccc43)n2)c1`, the growth was 39% in the experiment with DU-145 prostate; 13.2% with K-562 leukemia; 36.9% with MALME-3M melanoma; 44.9% with MDA-MB-231 breast; -5.05% (active) in the experiment with RXF 393 renal; 56% in the experiment with SF-268 CNS. In addition, the growth in the experiment with SF-295 CNS was 10.6%; in the experiment with SF-539 CNS, 12.5%; in the experiment on UACC-257 melanoma, 58.7%; in the experiment with M14 melanoma, 30.2%.
Take `COc1cc(NCCCCN=C(N)NC(N)=NC(C)C)c2ncccc2c1`: the growth was 127% in the experiment on DU-145 prostate; 39.1% in the experiment with K-562 leukemia; -2.65% (active) in the experiment on MALME-3M melanoma; 21.3% in the experiment with MDA-MB-231 breast; 154% in the experiment on RXF 393 renal; 54.1% in the experiment with SF-268 CNS. Further, the growth in the experiment on SF-295 CNS was 113%; in the experiment on SF-539 CNS, 78.1%; with UACC-257 melanoma it was 25.2%; in the experiment with M14 melanoma, 92.4%.
Turning to `COc1ccc(/C=C2\CN(C(=O)CCN3CCC(=NO)CC3)C/C(=C\c3ccc(OC)cc3)C2=O)cc1`, the growth is 22.6% with DU-145 prostate; 4.21% (active) with K-562 leukemia; -40.9% (active) with MALME-3M melanoma; -57.9% (active) with MDA-MB-231 breast; -81.2% (active) with RXF 393 renal; 13.3% in the experiment with SF-268 CNS. In addition, the growth was 8.38% (active) in the experiment with SF-295 CNS, -25.5% (active) in the experiment on SF-539 CNS, 22.9% with UACC-257 melanoma and 7.58% (active) in the experiment on M14 melanoma.
For the compound `CCCCNP1(NCCCC)=NP(NCCCC)(NCCCC)=NP(NCCCC)(NCCCC)=NP(NCCCC)(NCCCC)=N1`, the growth in the experiment on DU-145 prostate is 16.5%; in the experiment on K-562 leukemia, -26.4% (active); in the experiment with MALME-3M melanoma, -18.1% (active); in the experiment with MDA-MB-231 breast, -20.9% (active); in the experiment with RXF 393 renal, 16.5%; in the experiment with SF-268 CNS, 25.8%. For the same compound, the growth in the experiment with SF-295 CNS was -25% (active); with SF-539 CNS, 34%; with UACC-257 melanoma it was -22.5% (active); with M14 melanoma it was 11.8%.
As for `C/C(Cc1ccc(Cl)cc1)=C(\c1ccc(OCCN2CCCCCC2)cc1)c1ccc(OC(=O)Cc2ccccc2)cc1`, the growth in the experiment with DU-145 prostate was 75.9%; in the experiment on K-562 leukemia, 1.27% (active); with MALME-3M melanoma it was 69.5%; with MDA-MB-231 breast it was 82.4%; in the experiment with RXF 393 renal it was 53.6%; in the experiment with SF-268 CNS it was 60.2%. Moreover, the growth in the experiment with SF-295 CNS was 90.4%; in the experiment on SF-539 CNS, 81.5%; in the experiment with UACC-257 melanoma, 89.3%; with M14 melanoma, 21.8%.
With `CCN(CC)CCCNc1cc(OC)cc2nc3cc(Cl)ccc3nc12`, the growth in the experiment with DU-145 prostate was 0.94% (active); in the experiment on K-562 leukemia, -56.5% (active); in the experiment on MALME-3M melanoma it was -84.7% (active); with MDA-MB-231 breast, -25.9% (active); in the experiment with RXF 393 renal, -10.9% (active); with SF-268 CNS, -35.5% (active). Moreover, the growth in the experiment on SF-295 CNS is 18.1%; in the experiment on SF-539 CNS, -77.6% (active); in the experiment on UACC-257 melanoma it was -79.7% (active); in the experiment with M14 melanoma, -94.2% (active).
For `C=C1C(=O)O[C@H]2[C@H]1CC/C(Cn1cc(Cn3ccc4cc(Cl)ccc43)nn1)=C\CC[C@@]1(C)O[C@@H]21`, the growth with DU-145 prostate is 4.94% (active); in the experiment on K-562 leukemia, -29.2% (active); in the experiment on MALME-3M melanoma, -67.1% (active); with MDA-MB-231 breast, -51.8% (active); with RXF 393 renal it was -72.2% (active); in the experiment with SF-268 CNS it was 18.4%. For the same compound, the growth is 73.5% in the experiment with SF-295 CNS, -88.6% (active) in the experiment on SF-539 CNS, 28.8% in the experiment with UACC-257 melanoma and -4.18% (active) with M14 melanoma.
For `O=[N+]([O-])c1cccc(-c2nc3sccn3c2-c2ccnc(NCCCNS(=O)(=O)c3cccc(F)c3)n2)c1`, the growth in the experiment with DU-145 prostate was 9.77% (active); with K-562 leukemia it was 4.26% (active); with MALME-3M melanoma, -10.6% (active); with MDA-MB-231 breast, 47.6%; with RXF 393 renal, 52%; with SF-268 CNS, 11.8%. Moreover, the growth is 5.83% (active) in the experiment on SF-295 CNS, 34.8% with SF-539 CNS, -15.2% (active) in the experiment with UACC-257 melanoma and -1.16% (active) in the experiment on M14 melanoma.
Turning to `Cc1ccc2c(c1)O/C(=C\c1cccc(OCC(=O)c3ccccc3)c1)C2=O`, the growth was 103% in the experiment with DU-145 prostate; 93.4% with K-562 leukemia; 94.7% in the experiment with MALME-3M melanoma; 79% in the experiment with MDA-MB-231 breast; 80% in the experiment with RXF 393 renal; 103% in the experiment with SF-268 CNS. Also, the growth in the experiment with SF-295 CNS is 89.4%; with SF-539 CNS it was 105%; in the experiment with UACC-257 melanoma, 93.6%; with M14 melanoma, 98.9%.
Turning to `O=C(Nc1ccc(Oc2ccc(F)cc2)c(Cl)c1)c1cccnc1`, the growth is 87% in the experiment on DU-145 prostate; 50.9% in the experiment on K-562 leukemia; 103% with MALME-3M melanoma; 93.7% with MDA-MB-231 breast; 90.2% in the experiment on RXF 393 renal; 95% with SF-268 CNS. For the same compound, the growth in the experiment on SF-295 CNS is 86%; with SF-539 CNS it was 94.4%; in the experiment with UACC-257 melanoma it was 91.4%; in the experiment on M14 melanoma it was 97.3%.
